Source: PubChem BioAssay
In the library only some 9.4% were active in any assay of this set; here they are far more common.
FLuc modulator – inhibits or activates purified firefly luciferase, miR-21 counter-screen; purified FLuc, Km substrates, luminescence inhibition; hit rate 6.9% among 360,000; P08659; Potency, µM (doses to about 57.5 µM), inactives show top-dose activity change, negative = inhibition, usual class: inhibitors;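 further: plate controls were vehicle for no effect and reference inhibitor for full effect; nearly all actives have a fitted effect of over 55% in size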
Target sequence (P08659 whole entry, looked up): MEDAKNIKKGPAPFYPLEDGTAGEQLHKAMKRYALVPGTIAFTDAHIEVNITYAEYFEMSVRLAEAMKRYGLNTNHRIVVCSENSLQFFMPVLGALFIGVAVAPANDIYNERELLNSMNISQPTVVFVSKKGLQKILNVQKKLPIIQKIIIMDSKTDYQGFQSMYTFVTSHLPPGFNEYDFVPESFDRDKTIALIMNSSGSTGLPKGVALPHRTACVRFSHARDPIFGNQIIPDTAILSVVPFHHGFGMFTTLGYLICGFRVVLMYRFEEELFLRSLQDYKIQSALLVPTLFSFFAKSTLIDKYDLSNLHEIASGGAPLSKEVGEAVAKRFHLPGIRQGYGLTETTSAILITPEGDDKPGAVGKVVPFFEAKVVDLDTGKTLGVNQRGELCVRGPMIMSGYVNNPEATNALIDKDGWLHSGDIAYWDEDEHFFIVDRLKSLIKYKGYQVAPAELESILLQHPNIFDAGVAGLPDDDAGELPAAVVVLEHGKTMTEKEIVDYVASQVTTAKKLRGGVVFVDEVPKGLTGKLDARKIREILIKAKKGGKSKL
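Biochemical qHTS of compounds, final roughly 60 µM downward over six points, against 10 nM purified firefly luciferase using Km concentrations of substrates (10 uM D-luciferin, 10 uM ATP) in Tris acetate pH 7.5 buffer; luminescence output.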
Rab9 promoter act – Rab9 promoter activation; Huh7 Rab9 promoter-luciferase reporter, luminescence, 24 h; Potency, µM (titrated, usually from 9.22 µM), for the others: at the top dose activation, negative = inhibition, usual class: activators; hit rate 2.8% among 320,000; AID 485297; further: % of control where 0% means no effect; nearly all actives have a fitted effect of over 60% in size
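Using Huh7 cells stably transfected with Rab9 promoter–luciferase, compounds were incubated 24 h at 37 °C, 5% CO2; luciferase luminescence was read 10 min after reagent addition.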
ELG1 genotox – genotoxicity induction in ELG1-luciferase HEK293T cells. HEK293T ELG1-luciferase reporter, luminescence, 16 h. Potency, µM (titrated, usually from 46 µM), for inactives: top-dose activity change, positive = activation, actives largely listed as activators. hit rate 1.3% among 330,000. AID 504466; further: % of control where 0% means no effect; nearly all actives have a fitted effect of over 60% in size
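Screening used a luciferase reporter fused to human ELG1 in HEK293T cells. Luminescence was read on a CCD plate imager after 16 hr exposure and 30 min ONE-Glo incubation.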
SMN2 splice enh – increases expression of the SMN2 splice variant | HEK293 SMN2-luciferase splicing reporter, luminescence, 30-36 h | Potency, µM (doses to about 46.1 µM), without a hit: top-dose activity change, positive = activation, usual class: activators | hit rate 2.8% among 210,000; further: % of control where 0% means no effect; nearly all actives have a fitted effect of over 55% in size
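qHTS luciferase splicing reporter: luminescence rises when SMN2 exon 7 is included in transfected HEK293 cells. Compound exposure lasted 30-36 h at 37C, with 4.5 mM final sodium butyrate as control, followed by a ONE-Glo read.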
NPC1 prom act – activators of NPC1 promoter | AID 485313 | Potency, µM (titrated, usually from 9.22 µM), for the others: at the top dose activation, actives largely listed as activators | hit rate 2.4% among 320,000 | Huh7 NPC1 promoter luciferase reporter, 24 h; further: % of control where 0% means no effect; nearly all actives have a fitted effect of over 60% in size
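Luminescence read-out of NPC1 promoter-driven luciferase in stably transfected Huh7 cells; compounds delivered in DMSO and left 24 h at 37C, 5% CO2, qHTS titration format.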
ELG1 repair inh – blocks ELG1-dependent DNA repair in HEK293T cells | Potency, µM (highest dose often 46.1 µM), for inactives: at the top dose activity change, negative = inhibition, most hits filed as inhibitors | hit rate 2.3% among 330,000 | HEK293T ELG1-luciferase reporter, luminescence, 16 h; DNA damage induced by 5-fluorouridine; further: on the % scale 0 is the no-effect control and ±100 the full control effect; nearly all actives have a fitted effect of over 55% in size
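Luminescence from the luciferase reporter, measured 30 min after ONE-Glo reagent at room temperature, was the read-out. Beforehand, 2,000 cells per well were exposed for 16 hr at 37 °C to 5-fluorouridine together with compound or vehicle.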
ELG1 FLuc counter – luciferase inhibition in cell-free luciferin readout for ELG1 hits; shares compounds with ELG1 repair inh; cell-free firefly luciferase luminescence counter-screen, ViewLux; Potency, µM (top dose mostly 46.1 µM), inactives show at the top dose activity change, negative = inhibition, most hits filed as inhibitors; hit rate 3% among 350; AID 624247; further: on the % scale 0 is the no-effect control and ±100 the full control effect
ELG1-Luc inh – human ELG1 repair inhibition, luciferase-tagged ELG1 confirmation. shares compounds with ELG1 repair inh. HEK293T ELG1-luciferase levels, luminescence; cells co-treated with 5-fluorouridine. Potency, µM (doses to about 46.1 µM), for the others: at the top dose activity change, negative = inhibition, actives largely listed as inhibitors. hit rate 68% among 670; further: on the % scale 0 is the no-effect control and ±100 the full control effect; nearly all actives have a fitted effect of over 55% in size
ELG1 MMS Luc – confirmation of human ELG1 repair inhibitors, MMS stimulated. shares compounds with ELG1 repair inh. HEK293T luciferase-tagged ELG1 level, MMS stimulated. Potency, µM (series often up to 46.1 µM), without a hit: top-dose activity change, negative = inhibition, hits mostly inhibitors. hit rate 53% among 670; further: on the % scale 0 is the no-effect control and ±100 the full control effect; nearly all actives have a fitted effect of over 60% in size
ELG1 5FU viab – confirmation of ELG1 repair inhibitors: viability with 5FU | shares compounds with ELG1 repair inh | 670 tested, under 10 active | Potency, µM (top dose mostly 46.1 µM), inactives show at the top dose activity change, negative = viability loss, usual class: cytotoxic | cell viability with 5-FU, ELG1-dependent repair | AID 624250;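 further: ELG1-luc HEK293T cells cotreated with 5-fluorouridine at 10 µM final; viability measured 16 h after compound addition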
ELG1 MMS viab – confirmation of ELG1 repair inhibitors: viability with MMS; shares compounds with ELG1 repair inh; Cell viability with MMS, ELG1-dependent DNA repair; Potency, µM (top dose mostly 46.1 µM), inactives show top-dose activity change, negative = viability loss, usual class: cytotoxic; hit rate 33% among 670; AID 624251;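 further: ELG1-luc HEK293T cells co-treated with 10 µM MMS; viability read 16 h after compound addition; on the % scale 0 is the no-effect control and ±100 the full control effect; nearly all actives have a fitted effect of over 60% in size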
Cell viab unstim – counter-screen for ELG1 repair inhibitors: unstimulated cell viability; shares compounds with ELG1 repair inh; cell viability counter-screen, unstimulated, luminescence; Potency, µM (doses to about 45.9 µM), for inactives: at the highest dose activity change, negative = loss of viability, usual class: cytotoxic; hit rate 8% among 900; AID 624252;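 further: compound exposure lasted 16 hours before reading; on the % scale 0 is the no-effect control and ±100 the full control effect; nearly all actives have a fitted effect of over 55% in size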
FLuc enzyme – counter-screen for ELG1 repair inhibitors: firefly luciferase inhibition. hit rate 10% among 350. shares compounds with ELG1 repair inh. Potency, µM (highest dose often 57.5 µM), for inactives: at the top dose activity, negative = inhibition, most hits filed as inhibitors. AID 624253. purified firefly luciferase, luminescence counter-screen; further: on the % scale 0 is the no-effect control and ±100 the full control effect
* hit, by the source's call; u = inconclusive; x = not tested or not shown; [ ] = another dose, or the depositor's remark. The call rests on the fitted dose curve; in most records, active means well fitted curve in the direction sought with a large enough effect; inconclusive means small, poorly fitted or top-dose-only effect, or another doubt; inactive means no such curve, though single readings can be large; an effect the other way counts as inactive or inconclusive. Potency means the concentration at half of the fitted maximal effect.

SMILES	FLuc modulator	Rab9 promoter act	ELG1 genotox	SMN2 splice enh	NPC1 prom act	ELG1 repair inh	Cell viab unstim	others
Cc1ccc(C(=O)Cn2ncsc2=N)cc1	-16%	19%	u	5%	18%	u	x
CCOC(=O)c1c(NC(=O)C[n+]2ccc(N(C)C)cc2)sc(C)c1C	4%	-19%	-16%	-68%	-22%	4.1µM*	u	ELG1-Luc inh=0%;ELG1 MMS Luc=19%;ELG1 5FU viab=-3%;ELG1 MMS viab=-8%
S=C1N[C@H](c2ccccc2)N[C@H](c2ccccc2)S1	x	x	x	-12%[9.22 µM]	x	x	x
O=C(Nc1ccc(N2CCN(C(=O)c3ccco3)CC2)c(Cl)c1)c1cccs1	-17%	-1%	-59%	-28%	14%	4.1µM*	25µM*	ELG1-Luc inh=4µM*;ELG1 MMS Luc=13µM*;ELG1 5FU viab=u;ELG1 MMS viab=28µM*
CCC(C)(C)NC(=O)c1ccc2c(c1)S(=O)(=O)c1ccccc1C2=O	-6%	x	x	6%	x	x	x
COc1ccc(C(=O)Cc2nnc(C)s2)c(OC)c1	u	u	u	u	17%	u	x
CCCS(=O)(=O)NCCc1csc2nc(-c3ccc(OC)cc3)nn12	-19%	x	x	x	x	x	x
Cc1c(Cl)cccc1NC(=S)Nc1ccccn1	4%	-25%	-7%	12%	-25%	4%	x
COC(=O)c1ccc(OCC2c3cc(OC)c(OC)cc3CCN2C(C)=O)cc1 (centres undefined)	-15%	-3%	-4%	-37%	-9%	6.5µM*	u	ELG1 FLuc counter=29%;ELG1-Luc inh=10µM*;ELG1 MMS Luc=u;ELG1 5FU viab=u;ELG1 MMS viab=u;FLuc enzyme=-16%
Brc1ccc2c(c1)c1cc(Br)ccc1n2CC1CO1 (centres undefined)	x	x	x	12%	x	x	x
COC(=O)C1C(=O)C=C(N2CCOCC2)CC1(C)C (centres undefined)	1%	2%	1%	1%	-1%	4.1µM*	-1%	ELG1-Luc inh=25%;ELG1 MMS Luc=32%;ELG1 5FU viab=-1%;ELG1 MMS viab=-1%
Oc1cc2ccccc2cc1-c1n[nH]c(=S)o1	u	14%	8%	6%	2%	u	x
O=C(Nc1ccc2c(c1)Cc1ccccc1-2)[C@@H]1[C@H](C(=O)O)[C@]2(Cl)C(Cl)=C(Cl)[C@@]1(Cl)C2(Cl)Cl	x	x	x	5%[9.22 µM]	x	x	x
Cc1ccc(-c2csc(NC(=O)CN3C(=O)CCC3=O)n2)cc1	-1%	-22%	4%	9%	-2%	16%	x
COc1ccc(N2CCN(CC(O)COc3ccccc3C(C)(C)C)CC2)cc1 (centres undefined)	-16%	x	x	-26%	x	x	x
